“And” between values parts separate entries of the source, which are not always exact repeats. Equal entries are not always repeated. Compounds without any hit were thinned out: in the full panel of roughly 83,000, 20% have a hit.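 Activity criterion: percent growth below 10, measured after cells in 96-well plates were exposed to a single compound concentration for 48 hours.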 Values without a mark were called inactive. The source made the active and inactive calls.
tested on: MCF7 breast; experiment: NCI-60 one-dose screen, 48 h (100 = growth as untreated, 0 = no growth, -100 = all killed); details: 10 µM unless noted

SMILES	growth
C[C@@]12CCCc3coc(c31)C(=O)c1cc3c(cc12)C(=O)C1=C(NCCS1(=O)=O)C3=O	-54.1% (active)
C=CC[PH+](c1ccccc1)c1ccccc1.C=CC[PH+](c1ccccc1)c1ccccc1.[Pt+2].[S-]c1nc2ccccc2[nH]1.[S-]c1nc2ccccc2[nH]1	3.99% (active)
Cc1cc[c-]cc1.Fc1c[c-]c(-c2ccccn2)c(F)c1.[Pt+2].c1ccc([PH+](c2ccccc2)c2ccccn2)cc1	38.9%
C#Cc1cccc(Nc2nc(Cl)nc3cc(NC(=O)CF)ccc23)c1	48.2%
CC[C@H](C)[C@H](NC(=O)c1ncccn1)C(=O)N(C)[C@H](C[C@@H](OC(C)=O)c1nc(C(=O)N[C@@H](Cc2ccccc2)C[C@H](C)C(=O)OC)cs1)C(C)C	18.9%
Cc1cc(Br)c([N+](=O)[O-])cc1[N+](=O)[O-]	91%
COc1cc(C=C2C(=O)NC(=O)NC2=O)ccc1O	106%
Oc1cc(N2CC2)c(O)cc1N1CC1	-30.3% (active)
C[C@]12CCc3sc(Nc4ccc(O)cc4)nc3C1=CC[C@@H]1[C@@H]2CC[C@]2(C)C(=O)CC[C@@H]12	3.11% (active)
CN1CCc2cc3c(cc2C1O)OCO3 (configuration not stated)	79.5% and 94.6%
N#CC(NC(=O)CCl)=C(Cl)Cl	18.5%
CC[C@@H](C)C(=O)O[C@H]1[C@H](O)[C@H]2[C@@H](CN3C[C@@H](C)CC[C@H]3[C@@]2(C)O)[C@@H]2C[C@]34O[C@]5(O)[C@@H](OC(=O)[C@@](C)(O)CC)CC[C@@]3(C)[C@@H]5[C@@H](OC(C)=O)[C@@H](OC(C)=O)[C@H]4[C@@]21O	98.4%

— PubChem BioAssay (NCI)
